Source: PubChem (several laboratories)
In the library only some 1.3% were active in any assay of this set; here they are far more common.
NCOA3 inh: inhibits human SRC3 coactivator; Q9Y6Q9; HEK293 GAL4-SRC3 luciferase reporter, luminescence; inhibition, % at 3.6 µM; hit rate 0.17% among 360,000; AID 588352;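 active means inhibition above a per-campaign cutoff, the mean of all compounds plus 3 SD, cut at about 60% in these data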;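 further: 0% = DMSO-treated cells and 100% = gossypol-treated cells at 36 µM; higher means less SRC3-driven luciferase light from the GAL4 reporter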
NCOA2 inhibitor: inhibits human steroid receptor coactivator 2. inhibition, % at 9 µM. hit rate 0.17% among 370,000. Q15596. HEK293 GAL4-SRC2 luciferase reporter, luminescence;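 active means inhibition above the mean inhibition of all tested compounds plus 3 SD, set per campaign, cut at about 52% in these data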;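 further: 0% = DMSO treated cells and 100% = cells given Gossypol at 36 µM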
Gli-Sufu block: blocks Gli-Sufu signaling in a luciferase reporter; Sufu-KO-LIGHT fibroblasts, Gli luciferase reporter luminescence; inhibition, % at 5 µM; hit rate 0.74% among 340,000;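 active means inhibition above about 55%, limit read from the data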;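 further: 0% = DMSO-treated cells and 100% = wells with medium but no cells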
NCOA1 inh: inhibitors of human steroid receptor coactivator 1 (SRC1) | AID 588354 | HEK293 GAL4-SRC1 luciferase reporter, luminescence | Q15788 | inhibition, % at 3.6 µM | hit rate 0.12% among 360,000;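 active means inhibition above the campaign mean plus 3 SD, with each screening campaign given its own cutoff, cut at about 60% in these data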;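 further: 0% = DMSO treated cells and 100% = gossypol at 36 µM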
NR5A2 inv ag: suppresses constitutive activity of human LRH-1. O00482. HEK293T StAR-luciferase reporter, LRH-1 transfected, 24 h. inhibition, % at 3.6 µM. hit rate 0.13% among 360,000;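 active means inhibition above the mean inhibition of all tested compounds plus 3 SD, cut at about 73% in these data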;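 further: 0% = DMSO wells and 100% = reporter-only cells lacking LRH-1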
COUP-TFII inh: NR2F2 (human) inhibition, primary screen. HEK293T NGFI-A luciferase reporter, luminescence. hit rate 0.7% among 370,000. inhibition, % at 8.6 µM. P24468. AID 686940;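 active means inhibition above a per-plate cutoff, mean inhibition of test wells between control levels plus 3 SD, cut at about 38% in these data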;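 further: cells cotransfected with COUP-TFII expression vector driving the NGFI-A reporter; 0% = median of COUP-TF2 test wells and 100% = reporter-only cells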
Gli-Sufu confirm: Gli-SUFU antagonism confirmation, single concentration | hit rate 40% among 2,500 | inhibition, % at 5 µM | Sufu-KO-LIGHT cells, Gli luciferase reporter, luminescence | AID 602428 | shares compounds with Gli-Sufu block;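 active means mean inhibition at 5 µM reaching about 45%, limit read from the data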;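 further: plate controls were DMSO-treated cells for no effect and wells lacking cells for full effect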
SufuKO cytotox: cytotoxicity counter-screen for Gli-SUFU antagonists; shares compounds with Gli-Sufu block; Sufu-KO-LIGHT cells cytotoxicity, ATP luminescence; cytotoxicity, % at 5 µM; hit rate 32% among 2,500; AID 651994;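 active means mean cytotoxicity at 5 µM above about 25%, limit read from the data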;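 further: cells exposed to compound overnight for roughly 16 to 18 hours; plate controls were DMSO wells with cells for no effect and medium without cells for full effect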
Wnt3a counter: Wnt3a reporter inhibition counter-screen; shares compounds with Gli-Sufu block; Wnt-LIGHT cells, Wnt3a-driven luciferase reporter, luminescence; inhibition, % at 6.25 µM; hit rate 20% among 2,500;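 active means mean inhibition above about 25%, limit read from the data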
Gal4-VP16 ctr: VP16 inhibition counter-screen for COUP-TFII; shares compounds with COUP-TFII inh; inhibition, % at 8.5 µM; hit rate 25% among 2,500; HEK293 Gal4-VP16 luciferase reporter, luminescence; in the data active means inhibition above about 13%
COUP-TFII conf: confirmation of human COUP-TFII (NR2F2) inhibitors; shares compounds with COUP-TFII inh; HEK293 NGFI-A luciferase reporter, luminescence; inhibition, % at 8.5 µM; hit rate 45% among 2,500;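 active means mean inhibition over three repeats above a set limit taken from the earlier primary screen, cut at about 38% in these data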;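 further: 100% = cells given the luciferase reporter alone without the COUP-TF2 vector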
* hit, by the source's call; / = not tested or not shown.

SMILES	NCOA3 inh	NCOA2 inhibitor	Gli-Sufu block	NCOA1 inh	NR5A2 inv ag	COUP-TFII inh	Gli-Sufu confirm	SufuKO cytotox	Wnt3a counter	others
COC(=O)C1=C(c2ccc(-c3ccccc3)c(F)c2)C[C@@H]2CC[C@H]1N2C(=O)N1CCCCC1	43.3	44.8	37.0	13.7	38.0	63.9*	/	/	/	Gal4-VP16 ctr=20.2*;COUP-TFII conf=53.6*
Cc1ccc(O)c(C)c1	-0.1	-23.1	-2.3	8.4	10.4	-13.8	/	/	/
c1ccc2c(c1)CN(Cc1ccc3c(c1)OCO3)Cc1cnnn1-2	-10.7	4.3	/	7.8	7.9	1.3	/	/	/
CCOC(=O)C1(CCc2ccccc2)CCN(Cc2cccc3c2OCO3)CC1	20.9	7.7	47.8	3.2	11.1	-7.1	/	/	/
CC1CCN(C(=O)C(C)Cl)CC1 (centres undefined)	3.5	-9.3	1.7	0.5	8.8	-9.4	/	/	/
CCOC(=O)[C@]12Cc3cc(Cl)ccc3[C@H]1N(C(C)C)C(=O)c1ccccc12	/	-4.1	/	/	33.7	41.3*	/	/	/	Gal4-VP16 ctr=21.3*;COUP-TFII conf=52.8*
COC(=O)C1=C(c2cccc(C#N)c2)C[C@@H]2CC[C@H]1N2C(=O)NCCc1ccccc1	17.2	11.5	3.4	0.5	3.9	6.5	/	/	/
CN1C2CCC1/C(=C/c1ccccn1)C(=O)/C2=C\c1ccccn1	50.2	65.2*	47.8	-51.5	3.1	63.4*	/	/	/	Gal4-VP16 ctr=67.8*;COUP-TFII conf=84.8*
CC(C)(C)c1ccc(CSc2cnn(C(C)(C)C)c(=O)c2Cl)cc1	11.5	10.5	77.7*	31.2	43.7	70.8*	85.9*	44.0*	29.4*	Gal4-VP16 ctr=4.3;COUP-TFII conf=60.6*
C=C1[C@@H](C)[C@H]2[C@H](Cc3ccccc3)NC(=O)[C@]23OC(=O)/C=C/[C@H](O)CCC[C@@H](C)C/C=C/[C@H]3[C@@H]1O	11.6	-19.0	56.6*	21.0	46.7	-5.2	36.3	46.2*	58.0*
C[C@]12CCC3C(CCC4=CC(O)CC[C@@]43/C=N/O)C1(O)CCC2C1=CC(=O)OC1 (some centres undefined)	71.0*	49.5	-2.4	78.3*	98.0*	74.7*	/	/	/	Gal4-VP16 ctr=37.4*;COUP-TFII conf=67.6*
CC(C)CC(NC(=O)CCCNC(=O)CCC(=O)OC1O[C@H]2OC3(C)CC[C@H]4[C@H](C)CCC(C1C)C24OO3)C(=O)O (some centres undefined)	72.7*	22.6	84.7*	43.1	84.0*	45.9*	78.5*	-7.7	15.4	Gal4-VP16 ctr=-2.5;COUP-TFII conf=45.2*
N#Cc1cn(C2OC(CO)C(O)C2O)c2ncnc(N)c12 (centres undefined)	55.2	61.1*	80.9*	44.8	96.6*	47.2*	97.9*	97.1*	-52.5	Gal4-VP16 ctr=-8.3;COUP-TFII conf=1.6
CCCCCC(=O)N[C@@H](c1ccccc1)[C@@H](O)C(=O)O[C@H]1C[C@@]2(O)[C@@H](OC(=O)c3ccccc3)C3[C@](C)(C(=O)[C@H](O)C(=C1C)C2(C)C)[C@@H](OC1OCC(O)C(O)C1O)C[C@H]1OC[C@@]31OC(C)=O (some centres undefined)	-0.5	-1.2	-6.0	-11.6	27.5	15.9	/	/	/
COC1/C=C/C=C(\C)Cc2cc(O)c(Cl)c(c2)N(C)C(=O)CC(OC(=O)C(C)C)C2(C)OC2C(C)C2CC1(O)NC(=O)O2 (centres undefined)	32.1	1.9	53.9	-12.3	42.6	-47.0	60.8*	58.1*	-5.0
CC1C(OC(=O)CCC(=O)NC(C)(C)CO)O[C@H]2OC3(C)CC[C@H]4[C@H](C)CCC1C24OO3 (some centres undefined)	53.5	5.6	85.0*	54.6	90.5*	45.6*	86.0*	-2.2	24.8	Gal4-VP16 ctr=7.3;COUP-TFII conf=49.7*
COc1ccc(C(=O)C2CCCN(CCc3ccccc3)C2)cc1OC (centres undefined)	-12.0	-17.6	/	-6.6	-40.4	-4.4	/	/	/
CCN1CCN(c2ncnc3ccc(Br)cc23)CC1	38.4	38.6	-8.1	50.5	18.8	42.0*	/	/	/	Gal4-VP16 ctr=11.0;COUP-TFII conf=23.2
CC1=C(C)CC2(CC1)C(=O)NC(=O)NC2=O	-9.3	-13.0	-24.1	-11.1	26.2	13.2	/	/	/
O=[N+]([O-])c1ccc(N2CCOCC2)c2cccnc12	-4.5	5.9	1.8	0.1	9.0	-16.2	/	/	/
O=C1NC2C(=CC(O)C(O)C2O)c2cc3c(cc21)OCO3 (centres undefined)	90.9*	75.3*	71.2*	93.6*	97.1*	77.7*	69.9*	2.9	101.6*	Gal4-VP16 ctr=10.7;COUP-TFII conf=57.7*
C=C1C(=O)O[C@H]2[C@H]1[C@H](OC(=O)CC(=O)O[C@@H]1C[C@@H](C)[C@@H]3C=CC(=O)[C@@]3(C)[C@H]3OC(=O)C(=C)[C@H]13)C[C@@H](C)[C@H]1C=CC(=O)[C@]12C	-26.8	-16.3	51.5	-10.2	-23.2	20.6	44.7	34.5*	-4.3
C[C@H]1CCC/C=C/[C@@H]2C[C@H](O)C[C@H]2[C@@H](O)/C=C/C(=O)O1	57.3	22.6	85.5*	18.2	61.2	52.8*	/	/	/	Gal4-VP16 ctr=18.0*;COUP-TFII conf=30.7
CC[C@]12CCN(CC3(O)CC3)C(Cc3ccc(O)cc31)C2(C)C	/	20.0	/	/	/	5.3	/	/	/
Cn1cccc1CN1CCN(C(=O)COc2ccccc2)CC1	-4.1	17.1	-11.4	-13.5	8.2	-8.6	/	/	/
SMILES	NCOA3 inh	NCOA2 inhibitor	Gli-Sufu block	NCOA1 inh	NR5A2 inv ag	COUP-TFII inh	Gli-Sufu confirm	SufuKO cytotox	Wnt3a counter	others
O=c1[nH]c(=S)[nH]c(O)c1N=Nc1ccc2c(c1)OCCO2	-48.5	-41.0	13.2	-115.6	-68.0	-3.0	/	/	/
COc1ccc2c(c1OC)C(=O)OC2c1c(O)n(C2CCCCC2)c(=O)[nH]c1=O (centres undefined)	10.6	-16.4	-1.3	10.2	-12.8	-9.1	/	/	/
N#CC1c2ccccc2C=CN1C(=O)c1ccc(N(CCCl)CCCl)cc1 (centres undefined)	10.9	3.8	/	-7.6	22.7	18.4	/	/	/
CCOC(=O)[C@]12Cc3cc(Cl)ccc3[C@H]1N(C)C(=O)c1ccccc12	/	2.5	/	/	-46.3	4.9	/	/	/
OC(c1ccc(F)cc1)C(c1ccccc1)N1CCOCC1 (centres undefined)	14.6	5.6	3.3	4.2	0.6	-6.6	/	/	/
CNC(=O)Oc1ccccc1C1CCCCC1	-6.2	27.0	-1.9	5.1	16.2	17.6	/	/	/
